Screens deposited in PubChem by several laboratories.
Sampled rows, rich in hits. Any-hit rate of the full collection: about 4.5%.
dFosB act: mouse delta FosB homodimer activation; P13346; purified delta FosB, TAMRA-CDK5 oligo fluorescence polarization; percent of positive-control signal above neutral wells; activation, % at 25 µM; 340,000 tested, 0.99% active; AID 493131;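 active means mean activation above about 17%, with every replicate also reaching it, limit read from the data, passing the limit was not always enough; inconclusive means only one of the two conditions met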
NR3A LBD binder: modulators (binders) of human NR3A ligand-binding domain; NR3A LBD differential scanning fluorimetry, Tm shift; 0% = protein alone, 100% = glycine-bound protein; Tm shift relative to glycine control, % at 25 µM; 340,000 tested, 2.5% active;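 active means melting temperature shift of at least 10% of the positive control shift, at one fixed dose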
Rpn11 inh: blocks the human proteasome subunit Rpn11. O00487. human 26S proteasome, Ub4-pepOG fluorescence polarization; 20S core pre-blocked with epoxomicin. inhibition, % at 20 µM. 360,000 tested, 0.59% active;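 active means inhibition at 20 µM, scaled to each plate's controls, above about 33%, limit read from the data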
EBNA-1 inhibitor: blocks EBNA-1 binding to DNA; EBNA-1 DNA binding, fluorescence polarization; inhibition, % at 14.8 µM; 300,000 tested, 0.34% active; in the data active means inhibition above about 28%
ZTA DNA inh: ZTA (EBV) inhibition in EBNA-1 counter-screen | P03206 | ZTA-DNA binding, fluorescence polarization | inhibition, % at 11 µM | 320,000 tested, 0.15% active | AID 2234; in the data active means inhibition above about 33%
Target sequence (P03206 whole entry, looked up): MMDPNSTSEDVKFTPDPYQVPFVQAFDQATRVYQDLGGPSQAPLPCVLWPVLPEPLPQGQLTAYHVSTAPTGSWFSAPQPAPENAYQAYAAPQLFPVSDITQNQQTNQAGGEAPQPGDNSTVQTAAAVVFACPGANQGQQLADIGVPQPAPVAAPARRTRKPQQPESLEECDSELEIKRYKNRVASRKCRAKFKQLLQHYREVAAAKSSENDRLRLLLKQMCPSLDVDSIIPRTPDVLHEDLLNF
TPT1 inhibitor: C. albicans TPT1 enzyme inhibition; inhibition, % at 5 µM; recombinant caTPT1, FP RNA substrate dephosphorylation; 300,000 tested, 0.81% active;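 active means inhibition above the mean of all tested compounds plus 3 SD, set per screening campaign, cut at about 24% in these data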;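 further: plate controls were DMSO alone for no effect and ferristatin control at 100 nM for full effect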
* hit, by the source's call.

`Cc1cc(S(=O)(=O)NCc2ccccc2)ccc1OCC(=O)Nc1cccc([N+](=O)[O-])c1` gave dFosB act 0, NR3A LBD binder 11*, Rpn11 inh -5, EBNA-1 inhibitor 1, ZTA DNA inh 8 and TPT1 inhibitor 3.
For CCOC(=O)C1(CC2CC2)CCN(C(=O)c2cc(OC)nc3ccccc23)CC1 the results were dFosB act -12, NR3A LBD binder 2, Rpn11 inh 2, EBNA-1 inhibitor 29*, ZTA DNA inh 34* and TPT1 inhibitor 1.
For N#Cc1ccccc1NC(=O)c1ccccc1OCC(=O)Nc1ccc2c(c1)oc1ccccc12 the results were dFosB act 13, NR3A LBD binder 23*, Rpn11 inh -3, EBNA-1 inhibitor 9, ZTA DNA inh 8 and TPT1 inhibitor 2.
For O=C(NCCCN1CCOCC1)c1ccc(Br)s1 the results were dFosB act -9, NR3A LBD binder 0, Rpn11 inh 5, EBNA-1 inhibitor -4, ZTA DNA inh 4 and TPT1 inhibitor 0.
Screening CCOC(=O)c1ccc(NC(=O)CCNS(=O)(=O)c2cc(Br)cnc2N)cc1 returned dFosB act -13, NR3A LBD binder 15*, Rpn11 inh -5, EBNA-1 inhibitor 3, ZTA DNA inh 3 and TPT1 inhibitor -1.
For O=C(CSc1nc(Nc2ccccc2)nc(N2CCOCC2)n1)NC1CCCCC1 the results were dFosB act -8, NR3A LBD binder 2, Rpn11 inh -5, EBNA-1 inhibitor -1, ZTA DNA inh 0 and TPT1 inhibitor -2.
`C=CC(=O)Nc1cccc(Oc2ccnc3[nH]ccc23)c1` gave dFosB act 4, NR3A LBD binder -21 and Rpn11 inh 95*.
`CCSc1nnc(NC(=O)CSc2nc(CC)nc3c2c(=O)n(C)c(=O)n3C)s1` gave dFosB act -4, NR3A LBD binder 14*, Rpn11 inh 3, EBNA-1 inhibitor 0, ZTA DNA inh 13 and TPT1 inhibitor 3.
COc1ccc(C/C(N)=N/OC(=O)c2cccc([N+](=O)[O-])c2)cc1 was read as dFosB act -4, NR3A LBD binder 14*, Rpn11 inh -2, EBNA-1 inhibitor -5, ZTA DNA inh 5 and TPT1 inhibitor 1.
For CCOC(=O)N1CCC(N2C(=O)c3ccc(C(=O)NCCOC)cc3C2=O)CC1 the results were dFosB act 1, NR3A LBD binder -3, Rpn11 inh 2, EBNA-1 inhibitor -12, ZTA DNA inh -9 and TPT1 inhibitor -1.
N=C1CCC(=N)c2c1c(O)c1ccccc1c2O was read as dFosB act -74, NR3A LBD binder -5, Rpn11 inh -68, EBNA-1 inhibitor 25, ZTA DNA inh 37* and TPT1 inhibitor -35.
For CC1CC(c2ccccc2)NS(=O)(=O)O1 (stereo not given) the results were dFosB act 7, NR3A LBD binder -1, Rpn11 inh 6, EBNA-1 inhibitor 5, ZTA DNA inh 0 and TPT1 inhibitor 0.
Screening CCOC(=O)c1c(-c2cccs2)csc1NC(=O)CN1CCOCC1 returned dFosB act -9, NR3A LBD binder 23*, Rpn11 inh 7, EBNA-1 inhibitor -2, ZTA DNA inh 14 and TPT1 inhibitor 1.
COc1ccc(NC(=S)NCc2ccco2)cc1 was read as dFosB act 1, NR3A LBD binder 3, Rpn11 inh -3, EBNA-1 inhibitor 3, ZTA DNA inh 10 and TPT1 inhibitor -2.
CC1Oc2ccccc2C=C1/C=C1/SC(N2CCOCC2)=NC1=O (stereo not given) was read as dFosB act 2, NR3A LBD binder 2, Rpn11 inh 6, EBNA-1 inhibitor -12, ZTA DNA inh 2 and TPT1 inhibitor 11.
`Cc1cn(-c2cc(C(=O)Nc3ccc(C)c(NC(=O)C(=O)c4c[nH]c5ccccc45)c3)cc(C(F)(F)F)c2)cn1` gave dFosB act 13, NR3A LBD binder 12*, Rpn11 inh -5, EBNA-1 inhibitor 9, ZTA DNA inh 6 and TPT1 inhibitor -4.
For CC1CCN(c2ccc(NC(=O)c3ccc(Br)o3)cc2)CC1 the results were dFosB act 2, NR3A LBD binder 30*, Rpn11 inh -5, EBNA-1 inhibitor 0, ZTA DNA inh 5 and TPT1 inhibitor -2.
`COc1cc(OC)cc(-c2nnc(SCC(=O)Nc3cccc(C(=O)O)c3)s2)c1` gave dFosB act -16, NR3A LBD binder 0, Rpn11 inh 3, EBNA-1 inhibitor 10, ZTA DNA inh 7 and TPT1 inhibitor -4.
`CCOc1ccc(CCNC(=O)C(C)N2C(=O)CC(C)(C)Sc3ccccc32)cc1` (stereo not given) gave dFosB act -8, NR3A LBD binder -2, Rpn11 inh -1, EBNA-1 inhibitor 2, ZTA DNA inh -15 and TPT1 inhibitor -1.
